Structures are written as SMILES.

This passage reports nuclear beta-catenin stimulation results from PubChem BioAssay.

The assay is described as follows: stimulators of nuclear beta-catenin in C2C12, primary screen, imaging, WNT3A-conditioned medium, mouse C2C12, NPC library (AID 1117326). Note: reference of the scale not given here. The settings on record: stimulation, at 2 µM, stronger effect = higher value.
As to `C[C@H](N)[C@H](O)c1cccc(O)c1`, the nuclear beta-catenin stimulation was -0.1%. In the case of `CN(Cc1cc(Br)cc(Br)c1N)C1CCCCC1` it was -0.5%. In the case of `CC(=O)Nc1ccccc1` it was 1.4%; in that of `CC(=O)Nc1ccc(S(=O)(=O)Nc2ccc([N+](=O)[O-])cc2)cc1`, 1.4%; in that of `CCCOc1ccc2nc(NC(=O)OC)[nH]c2c1`, 60.9%. In the case of `CN(C)CCOC(=O)C(c1ccccc1)C1(O)CCCC1` (stereo not drawn) it was 1.3%; in that of `Cc1cc(O)cc(C)c1Cl`, 2%. With `CCCCCCc1ccc(O)cc1O`, the nuclear beta-catenin stimulation is 2.1%.

As to `Nc1ncnc2nc[nH]c12`, the nuclear beta-catenin stimulation was -0.4%. In the case of `CC(N)C(=O)OC(C)(C)Cc1ccc(Cl)cc1` (stereo not drawn) it was 3.3%; in that of `COc1c2occc2c(OC)c2c(=O)cc(C)oc12`, 0.4%. As for `CC1=C(C(=O)O)N2C(=O)[C@@H](NC(=O)[C@H](N)c3ccc(O)cc3)[C@H]2SC1`, the nuclear beta-catenin stimulation was 3.3%.

As for `COc1ccc(NS(=O)(=O)c2ccc(N)cc2)nn1`, the nuclear beta-catenin stimulation was determined as 2.2%. Turning to `NC[C@H]1O[C@H](O[C@H]2[C@H](O)[C@@H](O[C@H]3O[C@H](CO)[C@@H](O)[C@H](N)[C@H]3O)[C@H](N)C[C@@H]2N)[C@H](N)[C@@H](O)[C@@H]1O`, the nuclear beta-catenin stimulation is -1.6%. In the case of `CCCCc1nc(Cl)c(CO)n1Cc1ccc(-c2ccccc2-c2nn[nH]n2)cc1` it was 2.1%. Take `CC(=O)Oc1cccc(O)c1`: the nuclear beta-catenin stimulation was 2%. `COc1ccc(C(=O)c2ccccc2)c(O)c1`: the nuclear beta-catenin stimulation is 1%. In the case of `O=C(N[C@H](CO)[C@H](O)c1ccc([N+](=O)[O-])cc1)C(Cl)Cl` it was -0.3%; in that of `CCN(CC)CCOC(=O)C(c1ccccc1)C1CCCCC1` (stereo not drawn), 0.5%; in that of `Nc1c2ccccc2nc2ccccc12`, 0.1%. For `Oc1c(Br)cc(Br)c2cccnc12`, the nuclear beta-catenin stimulation turned out to be 0.1%. In the case of `C[N+]12CCC(CC1)C(OC(=O)C(O)(c1ccccc1)c1ccccc1)C2` (stereo not drawn) it was 1.9%; in that of `CC(=O)Nc1c(I)cc(I)c(C(=O)O)c1I`, 1.9%. In the case of `Cc1c(NC(C)C)c(=O)n(-c2ccccc2)n1C` it was 7%.

For the compound `COc1ccc2cc3[n+](cc2c1OC)CCc1cc2c(cc1-3)OCO2`, the nuclear beta-catenin stimulation is 0%. For the compound `NC(N)=N/N=C/c1c(Cl)cccc1Cl`, the nuclear beta-catenin stimulation is -1.1%.

`CCN(CC)C(=O)c1cccc(C)c1`: the nuclear beta-catenin stimulation worked out at 3.9%. In the case of `CC(=O)OCC(COC(C)=O)OC(C)=O` it was 3.4%; in that of `CC1(C)OC(=O)NC1=O`, 2.2%; in that of `COc1cnc(NS(=O)(=O)c2ccc(N)cc2)nc1`, 2%. For the compound `CCCCC(CC)CN1CN(CC(CC)CCCC)CC(C)(N)C1` (stereo not drawn), the nuclear beta-catenin stimulation came out at 3.6%. In the case of `Cc1[nH]c(C)c(Cl)c(=O)c1Cl` it was 0.4%; in that of `Cc1nnc(NS(=O)(=O)c2ccc(N)cc2)s1`, 1.2%. In the case of `Nc1ccc(C(=O)O)cc1` it was 0.3%.

Turning to `Nc1nccs1`, the nuclear beta-catenin stimulation stood at 0.3%. For the compound `COc1ccc(-c2cc(C(F)F)nn2-c2ccc(S(N)(=O)=O)cc2)cc1F`, the nuclear beta-catenin stimulation turned out to be 0.7%. In the case of `NC(=O)c1ccc([N+](=O)[O-])cc1Cl` it was 0.9%; in that of `CCC(=O)O[C@H]1[C@H](O[C@@H]2[C@@H](C)[C@H](O[C@H]3C[C@@](C)(OC)[C@@H](O)[C@H](C)O3)[C@@H](C)C(=O)O[C@H](CC)[C@@](C)(O)[C@H](O)[C@@H](C)C(=O)[C@H](C)C[C@@]2(C)O)O[C@H](C)C[C@@H]1N(C)C`, -0.8%.
